Laboratory results from ChEMBL document CHEMBL1961873, “Compounds: GSK PKIS; Assays: Nanosyn kinase panel” (2012).

How the values were obtained:
[1] = molecular target: MAP/microtubule affinity-regulating kinase 3 (Homo sapiens) (UniProt P27448); settings: at 1 µM;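 also: reported values are averaged percent inhibition of MARK3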
[2] = molecular target: T1, MAP/microtubule affinity-regulating kinase 4 (Homo sapiens) (UniProt Q96L34); settings: at 0.1 µM
T1 sequence (whole entry): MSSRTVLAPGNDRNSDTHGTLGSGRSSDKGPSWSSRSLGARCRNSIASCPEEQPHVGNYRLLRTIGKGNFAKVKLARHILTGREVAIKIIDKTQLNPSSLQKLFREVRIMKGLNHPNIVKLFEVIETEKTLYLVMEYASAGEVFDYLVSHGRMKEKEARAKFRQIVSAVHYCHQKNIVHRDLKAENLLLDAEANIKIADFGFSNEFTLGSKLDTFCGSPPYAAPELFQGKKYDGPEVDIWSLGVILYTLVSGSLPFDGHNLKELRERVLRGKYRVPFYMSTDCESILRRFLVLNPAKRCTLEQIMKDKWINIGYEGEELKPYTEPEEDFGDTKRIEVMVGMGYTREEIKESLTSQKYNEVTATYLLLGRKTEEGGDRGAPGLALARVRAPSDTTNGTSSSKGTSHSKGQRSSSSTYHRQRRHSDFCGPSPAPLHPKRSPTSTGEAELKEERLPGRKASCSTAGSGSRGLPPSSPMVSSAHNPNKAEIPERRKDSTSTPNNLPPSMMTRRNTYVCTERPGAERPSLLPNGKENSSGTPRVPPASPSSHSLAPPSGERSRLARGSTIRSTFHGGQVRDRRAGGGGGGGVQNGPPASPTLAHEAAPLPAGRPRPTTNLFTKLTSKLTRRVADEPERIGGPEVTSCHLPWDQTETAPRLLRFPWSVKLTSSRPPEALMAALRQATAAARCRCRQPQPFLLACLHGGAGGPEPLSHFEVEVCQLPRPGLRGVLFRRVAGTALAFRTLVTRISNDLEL

[3] = molecular target: T1, MAP/microtubule affinity-regulating kinase 4 (Homo sapiens); settings: at 1 µM
[4] = molecular target: Maternal embryonic leucine zipper kinase (Homo sapiens) (UniProt Q14680); settings: at 0.1 µM
[5] = molecular target: Maternal embryonic leucine zipper kinase (Homo sapiens) (UniProt Q14680); settings: at 1 µM
[6] = molecular target: MAP kinase-interacting serine/threonine-protein kinase 1 (Homo sapiens) (UniProt Q9BUB5); settings: at 0.1 µM
[7] = molecular target: MAP kinase-interacting serine/threonine-protein kinase 1 (Homo sapiens) (UniProt Q9BUB5); settings: at 1 µM
[8] = molecular target: MAP kinase-interacting serine/threonine-protein kinase 2 (Homo sapiens) (UniProt Q9HBH9); settings: at 0.1 µM
[9] = molecular target: MAP kinase-interacting serine/threonine-protein kinase 2 (Homo sapiens) (UniProt Q9HBH9); settings: at 1 µM
[10] = molecular target: Serine/threonine-protein kinase MARK2 (Homo sapiens) (UniProt Q7KZI7); settings: at 0.1 µM
[11] = molecular target: Serine/threonine-protein kinase MARK2 (Homo sapiens) (UniProt Q7KZI7); settings: at 1 µM
[12] = molecular target: PAS domain-containing serine/threonine-protein kinase (Homo sapiens) (UniProt Q96RG2); settings: at 0.1 µM
[13] = molecular target: PAS domain-containing serine/threonine-protein kinase (Homo sapiens) (UniProt Q96RG2); settings: at 1 µM
[14] = molecular target: Phosphorylase b kinase gamma catalytic chain, skeletal muscle/heart isoform (Homo sapiens) (UniProt Q16816); settings: at 0.1 µM
[15] = molecular target: Phosphorylase b kinase gamma catalytic chain, skeletal muscle/heart isoform (Homo sapiens) (UniProt Q16816); settings: at 1 µM
[16] = molecular target: T2, Phosphorylase b kinase gamma catalytic chain, liver/testis isoform (Homo sapiens) (UniProt P15735); settings: at 0.1 µM
T2 sequence (whole entry): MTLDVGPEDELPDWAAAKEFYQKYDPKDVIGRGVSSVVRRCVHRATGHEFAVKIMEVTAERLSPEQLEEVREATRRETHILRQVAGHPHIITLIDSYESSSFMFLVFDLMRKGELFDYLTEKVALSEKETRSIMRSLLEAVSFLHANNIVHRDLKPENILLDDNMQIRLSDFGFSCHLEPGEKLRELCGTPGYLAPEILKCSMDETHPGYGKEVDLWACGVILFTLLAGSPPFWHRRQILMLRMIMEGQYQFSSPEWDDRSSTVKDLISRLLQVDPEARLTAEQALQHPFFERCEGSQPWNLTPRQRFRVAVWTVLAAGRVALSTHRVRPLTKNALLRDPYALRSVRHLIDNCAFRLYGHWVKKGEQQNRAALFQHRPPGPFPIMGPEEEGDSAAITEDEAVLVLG

[17] = molecular target: T2, Phosphorylase b kinase gamma catalytic chain, liver/testis isoform (Homo sapiens); settings: at 1 µM
[18] = molecular target: Serine/threonine-protein kinase pim-1 (Homo sapiens) (UniProt P11309); settings: at 0.1 µM
[19] = molecular target: Serine/threonine-protein kinase pim-1 (Homo sapiens) (UniProt P11309); settings: at 1 µM
[20] = molecular target: Serine/threonine-protein kinase pim-2 (Homo sapiens) (UniProt Q9P1W9); settings: at 0.1 µM;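 also: reported value is the mean percent inhibition of PIM2, measured in the GSK PKIS kinase inhibitor set screen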
Serine/threonine-protein kinase pim-2 (Homo sapiens), sequence (Q9P1W9 whole entry, looked up): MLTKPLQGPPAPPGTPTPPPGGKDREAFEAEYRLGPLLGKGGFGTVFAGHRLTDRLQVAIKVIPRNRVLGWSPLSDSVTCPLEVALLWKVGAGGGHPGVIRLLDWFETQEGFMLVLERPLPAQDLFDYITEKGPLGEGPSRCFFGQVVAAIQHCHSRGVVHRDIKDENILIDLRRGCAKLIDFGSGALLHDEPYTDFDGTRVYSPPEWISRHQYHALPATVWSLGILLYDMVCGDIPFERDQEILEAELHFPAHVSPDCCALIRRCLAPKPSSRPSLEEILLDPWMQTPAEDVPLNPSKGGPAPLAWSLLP

Serine/threonine-protein kinase pim-1 (Homo sapiens), sequence (P11309 whole entry, looked up): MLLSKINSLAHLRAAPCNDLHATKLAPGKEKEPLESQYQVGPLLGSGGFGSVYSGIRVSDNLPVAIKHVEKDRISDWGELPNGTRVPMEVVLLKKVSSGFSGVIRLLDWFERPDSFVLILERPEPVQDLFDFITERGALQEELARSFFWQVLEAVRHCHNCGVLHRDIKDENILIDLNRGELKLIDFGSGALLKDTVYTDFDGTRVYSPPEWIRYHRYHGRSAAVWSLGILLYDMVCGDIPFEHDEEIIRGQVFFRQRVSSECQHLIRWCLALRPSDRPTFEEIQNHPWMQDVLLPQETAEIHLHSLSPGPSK
Maternal embryonic leucine zipper kinase (Homo sapiens), sequence (Q14680 whole entry, looked up): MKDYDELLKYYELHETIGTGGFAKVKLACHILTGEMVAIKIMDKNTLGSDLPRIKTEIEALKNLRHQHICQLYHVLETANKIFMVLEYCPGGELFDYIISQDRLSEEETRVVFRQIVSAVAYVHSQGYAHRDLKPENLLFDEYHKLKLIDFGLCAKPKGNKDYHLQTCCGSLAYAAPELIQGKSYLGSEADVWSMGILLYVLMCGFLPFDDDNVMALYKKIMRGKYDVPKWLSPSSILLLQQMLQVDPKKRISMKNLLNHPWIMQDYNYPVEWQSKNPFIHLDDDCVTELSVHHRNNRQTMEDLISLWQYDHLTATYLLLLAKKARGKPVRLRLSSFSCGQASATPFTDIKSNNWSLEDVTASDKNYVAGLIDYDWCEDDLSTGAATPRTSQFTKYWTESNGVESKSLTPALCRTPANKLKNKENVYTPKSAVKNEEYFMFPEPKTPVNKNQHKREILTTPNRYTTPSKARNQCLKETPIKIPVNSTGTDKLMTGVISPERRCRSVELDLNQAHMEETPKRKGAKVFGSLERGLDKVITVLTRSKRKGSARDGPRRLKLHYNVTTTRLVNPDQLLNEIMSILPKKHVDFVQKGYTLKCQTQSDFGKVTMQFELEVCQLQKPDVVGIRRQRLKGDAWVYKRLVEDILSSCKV
Serine/threonine-protein kinase MARK2 (Homo sapiens), sequence (Q7KZI7 whole entry, the tested form may be a part): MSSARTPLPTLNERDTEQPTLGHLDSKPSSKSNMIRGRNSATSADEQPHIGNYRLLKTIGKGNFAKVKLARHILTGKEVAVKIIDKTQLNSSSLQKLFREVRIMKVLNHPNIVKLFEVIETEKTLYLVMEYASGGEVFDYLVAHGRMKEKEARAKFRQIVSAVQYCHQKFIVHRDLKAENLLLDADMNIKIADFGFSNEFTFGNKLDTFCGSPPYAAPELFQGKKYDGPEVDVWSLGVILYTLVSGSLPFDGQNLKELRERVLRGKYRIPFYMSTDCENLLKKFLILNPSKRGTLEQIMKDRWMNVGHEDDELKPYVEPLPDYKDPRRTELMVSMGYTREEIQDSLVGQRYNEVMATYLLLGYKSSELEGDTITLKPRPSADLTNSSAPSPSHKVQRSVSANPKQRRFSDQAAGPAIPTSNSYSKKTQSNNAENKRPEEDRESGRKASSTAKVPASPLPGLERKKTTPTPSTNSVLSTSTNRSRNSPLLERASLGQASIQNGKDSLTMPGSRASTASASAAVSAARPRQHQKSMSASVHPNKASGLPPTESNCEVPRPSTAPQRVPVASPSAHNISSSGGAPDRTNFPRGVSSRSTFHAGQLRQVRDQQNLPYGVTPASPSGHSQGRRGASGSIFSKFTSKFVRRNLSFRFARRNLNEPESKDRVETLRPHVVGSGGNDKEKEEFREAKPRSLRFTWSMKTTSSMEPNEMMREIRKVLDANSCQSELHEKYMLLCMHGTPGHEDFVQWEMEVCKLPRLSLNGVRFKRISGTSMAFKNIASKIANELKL
MAP/microtubule affinity-regulating kinase 3 (Homo sapiens), sequence (P27448 whole entry, looked up): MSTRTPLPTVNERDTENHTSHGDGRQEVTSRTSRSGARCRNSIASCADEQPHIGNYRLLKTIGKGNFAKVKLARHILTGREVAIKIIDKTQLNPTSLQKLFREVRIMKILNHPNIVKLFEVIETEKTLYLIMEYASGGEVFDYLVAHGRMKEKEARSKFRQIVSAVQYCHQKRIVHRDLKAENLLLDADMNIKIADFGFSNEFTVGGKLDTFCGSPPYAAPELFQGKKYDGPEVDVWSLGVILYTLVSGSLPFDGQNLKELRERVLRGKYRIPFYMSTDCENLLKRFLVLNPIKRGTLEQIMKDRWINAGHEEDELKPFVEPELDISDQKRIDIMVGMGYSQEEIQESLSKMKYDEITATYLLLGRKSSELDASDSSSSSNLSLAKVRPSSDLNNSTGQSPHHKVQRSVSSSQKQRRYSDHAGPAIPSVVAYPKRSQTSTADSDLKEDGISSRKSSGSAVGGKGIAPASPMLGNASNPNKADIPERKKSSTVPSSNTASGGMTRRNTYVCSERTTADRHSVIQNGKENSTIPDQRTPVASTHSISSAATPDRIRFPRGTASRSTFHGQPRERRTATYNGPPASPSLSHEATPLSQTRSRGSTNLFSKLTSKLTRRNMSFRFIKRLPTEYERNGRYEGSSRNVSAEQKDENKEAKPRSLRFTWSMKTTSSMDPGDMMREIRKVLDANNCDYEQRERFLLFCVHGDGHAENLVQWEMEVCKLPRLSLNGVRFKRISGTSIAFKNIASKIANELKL
Phosphorylase b kinase gamma catalytic chain, skeletal muscle/heart isoform (Homo sapiens), sequence (Q16816 whole entry, looked up, canonical isoform): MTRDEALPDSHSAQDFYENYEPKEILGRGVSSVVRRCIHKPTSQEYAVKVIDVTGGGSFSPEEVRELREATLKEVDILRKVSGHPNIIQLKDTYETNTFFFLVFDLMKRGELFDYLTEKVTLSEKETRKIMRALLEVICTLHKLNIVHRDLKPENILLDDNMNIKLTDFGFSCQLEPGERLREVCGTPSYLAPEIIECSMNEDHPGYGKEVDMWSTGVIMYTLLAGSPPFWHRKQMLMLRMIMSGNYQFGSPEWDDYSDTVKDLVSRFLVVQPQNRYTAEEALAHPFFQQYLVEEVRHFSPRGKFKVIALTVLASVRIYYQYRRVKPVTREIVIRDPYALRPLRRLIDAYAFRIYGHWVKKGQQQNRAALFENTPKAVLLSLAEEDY
MAP kinase-interacting serine/threonine-protein kinase 1 (Homo sapiens), sequence (Q9BUB5 whole entry, looked up): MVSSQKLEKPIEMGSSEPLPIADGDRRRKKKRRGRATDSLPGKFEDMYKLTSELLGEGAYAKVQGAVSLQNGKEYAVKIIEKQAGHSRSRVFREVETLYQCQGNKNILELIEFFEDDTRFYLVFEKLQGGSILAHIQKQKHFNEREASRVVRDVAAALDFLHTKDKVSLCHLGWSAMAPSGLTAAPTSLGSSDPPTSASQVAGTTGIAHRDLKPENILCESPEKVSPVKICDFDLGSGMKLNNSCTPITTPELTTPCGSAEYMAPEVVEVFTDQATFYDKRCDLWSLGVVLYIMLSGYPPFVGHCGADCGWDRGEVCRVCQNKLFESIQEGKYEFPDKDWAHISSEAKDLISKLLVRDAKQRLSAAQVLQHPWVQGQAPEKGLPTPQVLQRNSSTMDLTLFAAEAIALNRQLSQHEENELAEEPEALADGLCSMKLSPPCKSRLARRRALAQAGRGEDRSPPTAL
MAP kinase-interacting serine/threonine-protein kinase 2 (Homo sapiens), sequence (Q9HBH9 whole entry, looked up): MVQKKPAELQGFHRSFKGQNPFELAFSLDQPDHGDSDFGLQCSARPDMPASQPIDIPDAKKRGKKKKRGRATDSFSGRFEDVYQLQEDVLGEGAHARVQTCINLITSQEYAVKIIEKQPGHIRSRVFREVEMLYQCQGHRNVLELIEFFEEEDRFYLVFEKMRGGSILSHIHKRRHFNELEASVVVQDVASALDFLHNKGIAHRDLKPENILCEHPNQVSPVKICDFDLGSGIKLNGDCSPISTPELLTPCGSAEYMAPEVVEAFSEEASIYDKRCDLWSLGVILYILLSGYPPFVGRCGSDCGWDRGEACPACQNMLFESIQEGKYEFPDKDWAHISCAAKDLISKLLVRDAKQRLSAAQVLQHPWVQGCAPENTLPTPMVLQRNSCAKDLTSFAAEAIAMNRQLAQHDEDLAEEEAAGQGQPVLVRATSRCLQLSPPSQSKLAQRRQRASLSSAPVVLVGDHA

Row | SMILES | inhibition [1] | inhibition [2] | inhibition [3] | inhibition [4] | inhibition [5] | inhibition [6] | inhibition [7] | inhibition [8] | inhibition [9] | inhibition [10] | inhibition [11] | inhibition [12] | inhibition [13] | inhibition [14] | inhibition [15] | inhibition [16] | inhibition [17] | inhibition [18] | inhibition [19] | inhibition [20]
1 | CCCN1CCC=C(c2ccc(Nc3nc(Nc4ccccc4C(N)=O)c4cc[nH]c4n3)c(C)c2)C1 | 20.8% | 3.18% | 13.7% | 10% | 44.7% | 2.32% | 3.91% | 1.78% | 7.47% | 1.68% | 14.6% | -1.89% | -1.19% | -1.86% | 48.2% | 7.18% | 16.4% | 2.16% | 7.46% | 0.34%
2 | COC(=O)Nc1nc2cc(Oc3cccc(NC(=O)Nc4cc(C(F)(F)F)ccc4F)c3)ccc2[nH]1 | 1.94% | 1.07% | 2.15% | -0.49% | 1.36% | 1.02% | 1.01% | 3.02% | -0.05% | 0.89% | 0.86% | 0.12% | 0.57% | 2.73% | 2.22% | -0.89% | -1.83% | -0.25% | 0.39% | -0.3%
3 | Cc1nnc(-c2ccc(C)c(-c3ccc(C(=O)Nc4cccc(C#N)c4)cc3)c2)o1 | 4.82% | 0.41% | 1.13% | -0.46% | 6.64% | 1.54% | 4.88% | 0.9% | 3.32% | -1.11% | 0.87% | 0.45% | 4.14% | 2.07% | 6.42% | 2.78% | 4.43% | -0.05% | 0.66% | 0.29%
4 | N#Cc1c(NC(=O)c2cccc3ccccc23)sc2c1CCCC2 | 0.94% | 2.49% | 1.96% | 4.2% | 7.39% | 1.49% | 4.73% | 1.09% | 1.55% | 0.64% | 1.22% | -0.47% | -1.11% | 8.32% | 5.08% | 2.74% | 1.46% | 0.51% | 0.27% | -0.34%
5 | O=C1NC(=O)C(c2ccc(Cl)cc2)=C1Nc1ccc(Cl)c(C(=O)O)c1 | 1.91% | -0.05% | 1.71% | -3.46% | 1.25% | -0.24% | -0.57% | -0.57% | 0.11% | -0.46% | 2.17% | -0.66% | -1.05% | -1.07% | 1.44% | -3.95% | -5.8% | -0.65% | -0.5% | 1.05%
6 | COc1cccc(-n2ncc3c(N/N=C/c4cccc(F)c4)ncnc32)c1 | -1.64% | 1.82% | 5.56% | 4.24% | 11% | 2.81% | 11.8% | 1.92% | 6.42% | 0.05% | 2.5% | -0.33% | -1.6% | 5.06% | 9% | 2.06% | 1.7% | -0.24% | 0.52% | -3.26%
7 | COc1ccc(-c2ccncc2)cc1C(N)=O | 5.66% | 1.72% | 2.64% | 3.65% | 8.7% | 2.15% | 5.97% | 0.23% | 6.75% |  | 0.17% | -0.78% | -0.33% | 2.55% | 3.87% | 5.73% | 5.45% | 0.06% | 2.13% | -0.49%
8 | Nc1nc(-c2ccccn2)c(-c2ccc3ncccc3n2)s1 | 8.13% | 0.3% | 2.26% | 3.67% | 7.64% | 2.16% | 5.61% | 1% | 5.53% | -3.64% | 1.77% | -0.2% | -0.49% | 0.58% | 4.27% | 4.79% | 5.31% | 0.81% | 2.21% | -0.67%
9 | CCn1c(-c2nonc2N)nc2cncc(C(=O)N3CC[C@H](N)C3)c21 | 4.57% | 2.19% | 4.51% | 14.8% | 60.6% | 3.74% | 9.55% | 2.07% | 10.8% | 1.6% | 7.14% | 0.29% | 22.9% | 6.12% | 6.32% | 6.67% | 5.58% | 74.1% | 94.2% | 9.73%
10 | Nc1ncnc2occ(-c3ccc(NC(=O)Nc4cc(C(F)(F)F)cc(C(F)(F)F)c4)cc3)c12 | 2.35% | 1.32% | 1.47% | 0.21% |  | 3.24% | 12.2% | 0.38% | 7.49% | -1.98% | 0.58% | 0.36% | -1.29% | 1.04% | 2.55% | 1.7% | -1.63% | 0.69% | 0.66% | 0.17%
11 | COc1ccc(-c2coc3ncnc(N)c23)cc1 | -0.28% | 3.62% | 2.28% | 4.21% | 5.33% | 2.45% | 4.3% | 0.67% | 0.83% | 0.91% | 2.28% | -0.15% | -1.42% | 3.44% | 6.53% | 4.41% | 2.09% | 1.29% | 1.42% | 0.43%
12 | COc1cc2ncn(-c3cc(O[C@@H](C)c4ccccc4Cl)c(C(N)=O)s3)c2cc1OC | 8.06% | 2.88% | 7.69% | 4.41% | 9.71% | 1.25% | 2.74% | -0.9% | 7.84% | 1.49% | 5.29% | 0.19% | 1.28% | 5.83% | 8.24% | 6.55% | 6.6% | -0.02% | 1.8% | -0.11%
13 | NS(=O)(=O)c1ccc(N/N=C2\C(=O)Nc3ccc(C(=O)NCCc4c[nH]cn4)cc32)cc1 | 49.1% | 11.8% | 56.3% | 82% | 98% | 2.81% | 4.11% | 1.48% | 4.85% | 7.88% | 40.4% | 0.48% | -3.06% | 14.2% | 58.7% | 8.35% | 24% | 10.5% | 51.7% | 3.79%
14 | Cc1cccc(-c2n[nH]cc2-c2ccc3ncccc3n2)n1 | 0.24% | -0.19% | -0.68% | 1.01% | 4.06% | 0.44% | 2.25% | 0.2% | 3.14% | -0.96% | -0.03% | -0.24% | 1.18% | 1.19% | 2.02% | -0.65% | -0.32% | -0.24% | 0.02% | 0.22%
